Bioassay records (PubChem BioAssay)
eIF4H FP inh: inhibitors of RNA binding by human eIF4H. Q15056. eIF4H fluorescence polarization binding assay. inhibition, % at 35 µM. 290,000 compounds, 0.94% hits. AID 2012;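 note: calls also rest on retests at 20 µM and on dose response follow-up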
PABP1 MLLE inh: blocks PAM2 peptide binding to the PABP1 MLLE domain; GST-MLLE / FITC-PAM2 fluorescence polarization; inhibition, % at 20 µM; 360,000 compounds, 0.36% hits; AID 588489; in the data active = inhibition above about 35%, passing the limit was not always enough;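 note: plate controls were DMSO wells with GST-MLLE for no effect and wells lacking GST-MLLE protein for full effect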
PERK inh: human PERK inhibition, primary cell-based screen; CHO PERK-DD fusion, SEAP luminescence translation reporter; Q9NZJ5; 220,000 compounds, 0.17% hits; inhibition, % at 5.6 µM; AID 1416;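 active = inhibition above the mean inhibition of all tested compounds plus 3 SD, set separately per screening campaign, cut at about 2.9% in these data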;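 note: PERK kinase domain activated by AP20187 dimerizer at 100 nM; 0% = DMSO with dimerizer and 100% = rapamycin at 8.4 µM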
GRK2 inh: human GRK2 inhibition via aptamer displacement. inhibition of aptamer binding, % at 10 µM. P25098. bead flow cytometry, FAM-aptamer displacement from GRK2. 330,000 compounds, 0.59% hits. AID 488847;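 active = inhibition of aptamer binding above 40%, roughly 3 SD of noise, on plates passing a quality check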;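 note: median bead fluorescence of bound FAM aptamer so fluorescent compounds give negative values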
PABP polyA inh: PABP-poly(A) binding inhibition; inhibition, % at 35 µM; PABP-poly(A) RNA binding, fluorescence polarization; P11940; 290,000 compounds, 1% hits;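 note: calls also rest on retests at 20 µM and on dose response follow-up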
* marks the source's active call; other numbers are inactive results; u = inconclusive; x = not tested or not shown; + = active, no number. Sampled rows, rich in hits. Any-hit rate of the full collection: about 1.9%. Unless noted, the rule behind the calls is not given here.

SMILES	eIF4H FP inh	PABP1 MLLE inh	PERK inh	GRK2 inh	PABP polyA inh
CCCN1CCc2[nH]c(=S)[nH]c(=O)c2C1	6.6	46.9*	0.8	3.0	5.4
Cc1ccc(S(=O)(=O)NCc2ccncc2)cc1	3.9	1.2	1.3	0.0	3.0
CC(=O)c1ccc(NC(=S)NC(=O)/C=C/c2ccco2)cc1	61.9*	25.6	x	0.0	28.5*
CC(C)C(NC(=O)c1ccc(C(C)(C)C)cc1)C(=O)N1CCCC1 (stereo not given)	-15.9	9.4	x	0.0	-7.2
COc1ccc(S(=O)(=O)N(C(=O)C(C)C)c2ccc3oc(=O)sc3c2)cc1	-7.1	38.4*	-0.6	3.0	3.7
O=C(NCc1ccncc1)C1COc2ccccc2O1 (stereo not given)	7.0	2.0	0.1	0.0	0.5
O=C(O)C(Cc1ccccc1)N1C(=O)/C(=C/C=C/c2ccco2)SC1=S (stereo not given)	84.6*	-40.6	0.4	x	97.0*
CN(C)CCCNCCCNC(=O)/C=N/O	5.8	-6.8	1.3	6.0	12.2
COc1ccc(C(=O)Oc2ccc(/C=N/NC(=O)Cc3ccc([N+](=O)[O-])cc3)cc2)cc1	5.3	4.8	1.5	85.0*	-0.3
Cc1cc(C)c2c(=O)[nH]c(=O)n(Cc3ccccc3)c2n1	103.1*	-73.5	-0.7	6.0	96.2*
N#Cc1c2c(c(NCCN3CCOCC3)n3c1nc1ccccc13)CCCC2	24.1	5.3	-0.9	0.0	12.3
COc1ccc(-c2ccc(/C=C3/C(=N)N4C(C)=CSC4=NC3=O)o2)c([N+](=O)[O-])c1	91.0*	49.3	0.0	3.0	+
O=C1Cc2cc(S(=O)(=O)N3CCN(c4ccc(O)cc4)CC3)ccc2N1	x	8.5	x	x	x
CCc1nc2ccc(C(=O)N(C)Cc3ccccc3)cn2c1N(CC)CCN(C)C	x	-2.4	x	x	x
O=C(O)c1ccc(-c2ccc(/C=C3\NC(=O)N(Cc4ccc(Cl)cc4)C3=O)o2)cc1	72.6*	-7.4	0.8	x	51.3*
CCN(CC(=O)N1CCCC1)S(=O)(=O)c1ccc(Br)cc1	0.9	-8.5	x	0.0	1.4
COc1ccc(Cl)cc1NC(=S)Nc1cccc(C)c1	3.6	22.0	-0.4	0.0	-0.7
CCc1ccc(C(=O)NC(=S)Nc2ccc(N3CCOCC3)cc2)cc1	-1.1	39.5*	1.0	0.0	2.0
COc1ccc(NC(=S)NCc2ccc(S(N)(=O)=O)cc2)c(OC)c1	+	-3.8	0.1	0.0	119.5
Nc1ccc(C(CC(=O)O)n2cccc2)cc1 (stereo not given)	67.4*	13.2	-0.2	0.0	1.2*
Cc1cccc(N2CCN(S(=O)(=O)c3cc(-c4cc(C)no4)ccc3C)CC2C)c1 (stereo not given)	15.1	3.9	x	3.0	1.1
Cc1ccc(-n2c(C)cc(/C([O-])=C(/C(=S)Nc3ccc(F)c(Cl)c3)[n+]3ccccc3)c2C)cc1	21.2	-37.8	0.9	1.0	28.3
Cc1ccc(CSCCNS(C)(=O)=O)cc1	-7.6	6.0	1.8	1.0	-5.7
N=C1S/C(=C\c2ccco2)C(=O)N1c1nccs1	95.2*	7.0	-0.8	2.0	3.2*
CC(C)C(=O)NC(=S)Nc1c(Cl)ccc2nsnc12	78.6*	18.2	0.1	2.0	73.2*
SMILES	eIF4H FP inh	PABP1 MLLE inh	PERK inh	GRK2 inh	PABP polyA inh
CC1=CC(=O)C2=C(C)CCC3C(C)C(=O)OC3C12 (stereo not given)	x	12.2	x	x	x
CCN(CC(=O)NCc1ccc(Cl)cc1)C(=O)/C=C/c1ccco1	16.3*	-7.5	0.2	0.0	56.5*
O=C1NC(=S)/C(=C\c2ccc(-c3ccccc3Cl)o2)S1	u	70.5	0.5	0.0	14.2
CC(=O)Nc1cccc(/C(C)=N/NC(=O)c2ccc(O)cc2)c1	+	0.3	0.2	1.0	54.2
CC(C)OC(=O)CC(=O)CSc1nc(-c2ccc(F)cc2)cc(-c2ccccc2)c1C#N	87.6*	20.4	1.1	0.0	19.4*
Cc1ccc(C)c(NC(=O)CCNS(=O)(=O)c2ccc3[nH]c(=O)oc3c2)c1	72.6*	-15.6	x	2.0	28.0
CCOc1ccc2[nH]c(SCC(=O)OC)c([N+](=O)[O-])c2c1	54.4*	53.9*	-0.4	1.0	30.0*
O=C(O)CSc1nnc2c(n1)[nH]c1ccccc12	6.7	36.5	0.5	0.0	7.0
CC(C)(C)NC(=O)CSc1nccn1Cc1ccccc1	67.6*	-64.7	0.7	2.0	42.3*
CCOc1cc(N2CCOCC2)c(OCC)cc1NS(=O)(=O)c1ccc(Cl)s1	97.4*	15.6	-0.7	2.0	26.4
COc1ccc2ccc3ccc(OC)c(OC(C)=O)c3c2c1	x	11.1	x	x	x
Cc1ccc(-n2c(SCc3cc(=O)n4ccsc4n3)nnc2-c2cccnc2)c(C)c1	60.3*	-47.4	0.1	2.0	7.9
